TEAD-YAP block = TEAD-YAP interaction inhibition, primary screen, TEAD-YAP interaction inhibitor project, luminescence, HEK-TIYL cells; TEAD-Gal4/YAP UAS-luciferase luminescence; inhibition, % at 9.12 µM; hit rate 1.4% among 640,000; AID 1259422, 2018; in the data active = inhibition above about 32%;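 note: 0% = median of test compound wells and 100% = reference inhibitor wells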
FBW7 act = FBW7 E3 ligase activators, primary screen, biochemical, AlphaScreen, human. F-box/WD repeat-containing protein 7 (Homo sapiens), Q969H0. AlphaScreen FBW7–phospho-cyclin E peptide binding, activator screen. normalized activity (activation), % at 26.1 µM. hit rate 0.13% among 650,000; in the data active = normalized activity above about 1.9%;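 note: purified mutant Fbw7 with reduced substrate affinity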
MITF inh = MITF inhibitors, primary screen, biochemical, AlphaScreen, human; hit rate 0.91% among 650,000; AID 1259374, 2018; Microphthalmia-associated transcription factor (Homo sapiens), O75030; AlphaScreen MITF homodimerization, bead proximity signal; inhibition, % at 2.6 µM; in the data active = inhibition above about 50%;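 note: 0% = vehicle wells with protein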
Target sequence (O75030 whole entry, looked up): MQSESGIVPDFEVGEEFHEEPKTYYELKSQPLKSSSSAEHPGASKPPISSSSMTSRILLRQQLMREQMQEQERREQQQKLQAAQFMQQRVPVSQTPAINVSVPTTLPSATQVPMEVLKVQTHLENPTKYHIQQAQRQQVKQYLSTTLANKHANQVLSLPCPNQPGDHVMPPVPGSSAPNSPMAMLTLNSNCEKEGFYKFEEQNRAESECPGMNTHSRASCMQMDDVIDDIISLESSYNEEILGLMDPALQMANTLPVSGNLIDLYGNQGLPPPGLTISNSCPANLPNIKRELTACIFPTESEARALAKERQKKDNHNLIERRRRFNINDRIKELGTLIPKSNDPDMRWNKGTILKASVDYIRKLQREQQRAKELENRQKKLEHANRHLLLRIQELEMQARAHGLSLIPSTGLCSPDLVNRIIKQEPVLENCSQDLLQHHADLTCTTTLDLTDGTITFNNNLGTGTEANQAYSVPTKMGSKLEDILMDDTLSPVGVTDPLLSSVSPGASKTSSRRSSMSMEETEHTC
GPR151 activ = activators of human GPR151, primary screen, cell-based, PathHunter beta-arrestin, luminescence; G-protein coupled receptor 151 (Homo sapiens), Q8TDV0; PathHunter beta-arrestin GPR151 cells; activation, % at 11.2 µM; hit rate 1% among 650,000; in the data active = activation above about 4.9%;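 note: 0% = median of compound wells and 100% = cells with positive control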
The depositor's hits bear a star. A selection: hits, their analogues and other compounds. The true share with any hit is near 3.5%.

SMILES	TEAD-YAP block	FBW7 act	MITF inh	GPR151 activ
N#Cc1c2ccc([N+](=O)[O-])cc2[n+]([O-])n1-c1ccccc1	-25	0	-3	1
O=C(CNC1CC1)Nc1ccc(CN2CCCCC2)cc1	-3	0	18	0
Oc1ccccc1CNc1ccc2c(c1)OCCO2	-19	0	5	0
Cc1sc(NC(=O)COc2ccccc2)c(C(N)=O)c1-c1ccccc1	75*	0	4	0
Nc1nc(SCCCC(=O)NCCO)nc2sc3c(c12)CCCC3	13	2.3*	15	-1
Cc1nc2ccc(C(=O)N3c4ccccc4CC3C)cc2s1 (stereo unspecified)	42*	0	17	-1
CCOc1ccc(N2C(=O)C3C(C2=O)N2CCCN2C3c2ccc(F)cc2)cc1 (stereo unspecified)	-6	1	17	-1
CN1CCN(CCNC(=O)Cn2nc(Cc3ccncc3)c3ccccc3c2=O)CC1	-4	0	1	0
CN=c1scc(-c2ccccc2)n1/N=C/c1ccsc1	99*	0	29	-2
N#Cc1c(NC(=O)c2cccc3ccccc23)sc2c1CCCC2	43*	0	-5	0
CNC(=O)C1CCCN(S(=O)(=O)N2CCOCC2)C1 (stereo unspecified)	3	0	6	3
COc1ccc2c(=O)cc(C(Cl)(Cl)Cl)oc2c1	15	0	3	-1
CCOC(=O)CN(Cc1ccccc1)c1ccnc(Nc2ccc(-n3nc(C)nc3C)cc2)n1	53*	0	0	1
CC[n+]1c(/C=C2\Sc3ccccc3N2CCO)ccc2cc(C)ccc21	53*	0	10	1
Cc1cc(OCCOCCNC(C)(C)C)cc(C)c1Cl	0	0	31	1
Cc1noc(C)c1-c1nc2ncnc(Nc3ccc(N4CCOCC4)cc3)c2[nH]1	33*	0	13	-1
CCCCS(=O)(=O)CC(COC(=O)c1ccccc1)S(=O)(=O)CCCC (stereo unspecified)	33*	0	11	0
C=CCOc1ccccc1CN1CCc2nnc(C(C)NC(=O)c3ccco3)n2CC1 (stereo unspecified)	-5	0	-2	-2
O=C(Nc1ccc(N2CCOCC2)cc1)c1cc([N+](=O)[O-])ccc1Br	43*	0	-8	-1
O=C(CN1CCCC1)Nc1ccc(NC(=O)NC2CCCCC2)cc1	-41	0	-6	4
Cc1cc(C(=O)N=c2sc3cc4c(cc3n2C)OCCO4)nn1C	38*	0	6	-4
CN(C)c1ncn(-c2ccc(Nc3nccc(-c4cncc(N5CCOCC5)c4)n3)cc2)n1	63*	0	-5	0
CCOc1ccc(-c2nc(CSCC(=O)NCCCN3CCCC3)c(C)o2)cc1	-3	0	-4	0
CCOc1ccc(N2C(=O)NC(=O)/C(=C\c3ccc(OC)c(OC)c3)C2=O)cc1	12	0	7	-1
CCN1/C(=C/c2c3ccccc3cc[n+]2CC)C=Cc2ccccc21	89*	0	22	1
SMILES	TEAD-YAP block	FBW7 act	MITF inh	GPR151 activ
COc1ccc(Cc2cnc(NC(=O)c3sc4ccccc4c3Cl)s2)cc1	48*	0	-22	2
Cc1nc2ccc(C(=O)NC3CCCCCC3)cc2nc1C	50*	0	-16	-7
O=C(Nc1ccc(F)cc1)c1ccc(Cl)c([N+](=O)[O-])c1	48*	0	19	1
Nc1cccc(-c2nc(NCCO)c3ncn(-c4ccsc4)c3n2)c1	63*	0	10	-2
COc1cc(N)c(Cl)cc1C(=O)OCC(=O)N(C)C	6	0	4	0
c1nc(NC2CC2)c2[nH]c(Nc3ccc(N4CCOCC4)cc3)nc2n1	35*	0	17	-3
Cc1ccc(Oc2ccc(NC(=O)c3ccncc3)cc2)cc1C	36*	0	7	0
O=[N+]([O-])c1ccc(-c2nsc3c(N4CCN(Cc5cccnc5)CC4)ncnc23)cc1	-14	0	13	0
COc1ccc(-c2nc3ncnc(NCc4cccc(C(F)(F)F)c4)c3[nH]2)cn1	54*	0	13	0
O=C1CCCN1CCn1cnc2c(NCc3nc4ccccc4[nH]3)nc(Nc3ncccn3)nc21	7	0	-2	3
Cc1cc(C)nc(N/N=C/c2ccc(O)c(O)c2O)n1	12	-1	52*	2
Fc1cc(Br)ccc1-n1ncnc1-c1ccc(Cl)cc1Cl	-1	0	14	0
Cc1cc(Nc2nc3ccccc3n3nnnc23)ccc1Br	-1	1	3	0
COc1ccc2c(c1)-c1c(ssc1=S)C(C)(C)N2C(=O)CSc1nnc(C)s1	34*	0	19	-1
CC(C)n1cnc2c(NCc3ccccc3)nc(Nc3ccc(-n4ccnc4)cc3)nc21	-6	0	14	3
Cc1ccc(NC(=O)CN2C(=O)N/C(=C/c3cccn3-c3ccc(C(=O)O)cc3)C2=O)cc1	1	0	79*	0
COC(=O)c1ccc(Nc2c3c(nc4ccccc24)CCC3)cc1	46*	0	-3	2
Nc1nc2c(nc(N3CCOCC3)n2C2OC(CO)C(O)C2O)c(=O)[nH]1 (stereo unspecified)	4	2.3*	10	-1
O=C(O)c1cc(N2C(=O)/C(=C\c3ccco3)SC2=S)ccc1O	-3	0	81*	1
Cc1sc2ncnc(N/N=C/c3ccc([N+](=O)[O-])o3)c2c1C	35*	-1	8	0
COc1ccc(Br)cc1/C=N\NC(=O)CNc1ccccc1C	-1	0	-3	0
CO[C@H](C(=O)[C@@H](O)[C@@H](C)O)[C@@H]1Cc2cc3cc(O[C@H]4C[C@@H](O[C@H]5C[C@@H](O)[C@H](O)[C@@H](C)O5)[C@H](O)[C@@H](C)O4)c(C)c(O)c3c(O)c2C(=O)[C@H]1O[C@H]1C[C@@H](O[C@H]2C[C@@H](O[C@H]3C[C@](C)(O)[C@H](O)[C@@H](C)O3)[C@@H](O)[C@@H](C)O2)[C@H](O)[C@@H](C)O1	92*	0	36	-2
Cc1cc(/C=C(\C#N)C(=O)O)c(C)n1CC(C)C	12	0	8	0
CCCCC(CC)C(=O)Nc1ncc([N+](=O)[O-])s1 (stereo unspecified)	44*	0	10	0
CCOC(=O)c1[nH]c2c(c1C)C(=O)CC(c1cccc(OC)c1)C2 (stereo unspecified)	44*	0	-3	1
SMILES	TEAD-YAP block	FBW7 act	MITF inh	GPR151 activ
COc1cc([N+](=O)[O-])c(Cl)cc1-c1ccc(/C=C2\SC(=Nc3ccccc3)N(c3ccccc3)C2=O)o1	-3	0	14	-1
Cc1occc1C(=O)NCc1ccco1	-3	0	41	-1
CCOc1ccc(-c2cc(C(=O)N/N=C(\C)c3cccs3)[nH]n2)cc1	60*	0	10	-1
CCOC(=O)c1c(/N=C/c2cccc(OC)c2O)sc2c1CCN(C)C2	-6	2.6*	21	0
Cc1cccc2cc(CN(CCc3ccccc3)C(=O)c3ccncc3)c3nnnn3c12	-2	1	12	-1
COc1ccc(-c2noc(CC(=O)Nc3cccc(Cl)c3)n2)cc1	9	0	-4	-1

Compound activity: PubChem BioAssay, The Scripps Research Institute Molecular Screening Center
